# What was measured:
# [1] = molecular target: Ribosomal protein S6 kinase alpha-5 (Homo sapiens) (UniProt O75582); settings: at 1 µM
# [2] = molecular target: Ribosomal protein S6 kinase alpha-5 (Homo sapiens) (UniProt O75582); settings: at 10 µM
# [3] = molecular target: Ribosomal protein S6 kinase alpha-4 (Homo sapiens) (UniProt O75676); settings: at 1 µM
# [4] = molecular target: Ribosomal protein S6 kinase alpha-4 (Homo sapiens) (UniProt O75676); settings: at 10 µM
# [5] = molecular target: SRSF protein kinase 3 (Homo sapiens) (UniProt Q9UPE1); settings: at 1 µM
# SRSF protein kinase 3 (Homo sapiens), sequence (Q9UPE1 whole entry): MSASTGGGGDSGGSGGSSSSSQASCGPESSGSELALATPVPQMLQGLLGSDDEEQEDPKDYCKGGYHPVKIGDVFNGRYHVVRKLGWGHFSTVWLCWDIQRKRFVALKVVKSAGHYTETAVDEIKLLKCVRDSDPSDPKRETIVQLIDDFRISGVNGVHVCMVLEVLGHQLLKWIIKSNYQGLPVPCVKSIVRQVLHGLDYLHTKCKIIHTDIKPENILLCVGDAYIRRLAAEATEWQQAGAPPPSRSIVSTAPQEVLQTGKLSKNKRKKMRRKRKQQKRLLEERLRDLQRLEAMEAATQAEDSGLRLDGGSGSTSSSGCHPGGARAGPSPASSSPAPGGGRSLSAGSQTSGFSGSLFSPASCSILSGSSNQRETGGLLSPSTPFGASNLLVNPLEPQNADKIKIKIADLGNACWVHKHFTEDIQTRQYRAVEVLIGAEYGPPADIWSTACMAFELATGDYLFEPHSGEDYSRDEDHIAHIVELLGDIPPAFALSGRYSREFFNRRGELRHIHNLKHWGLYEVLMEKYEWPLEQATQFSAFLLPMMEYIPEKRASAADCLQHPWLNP
# [6] = molecular target: SRSF protein kinase 3 (Homo sapiens) (UniProt Q9UPE1); settings: at 10 µM
# [7] = molecular target: T1, Serine/threonine-protein kinase 4 (Homo sapiens) (UniProt Q13043); settings: at 1 µM
# T1 sequence (whole entry): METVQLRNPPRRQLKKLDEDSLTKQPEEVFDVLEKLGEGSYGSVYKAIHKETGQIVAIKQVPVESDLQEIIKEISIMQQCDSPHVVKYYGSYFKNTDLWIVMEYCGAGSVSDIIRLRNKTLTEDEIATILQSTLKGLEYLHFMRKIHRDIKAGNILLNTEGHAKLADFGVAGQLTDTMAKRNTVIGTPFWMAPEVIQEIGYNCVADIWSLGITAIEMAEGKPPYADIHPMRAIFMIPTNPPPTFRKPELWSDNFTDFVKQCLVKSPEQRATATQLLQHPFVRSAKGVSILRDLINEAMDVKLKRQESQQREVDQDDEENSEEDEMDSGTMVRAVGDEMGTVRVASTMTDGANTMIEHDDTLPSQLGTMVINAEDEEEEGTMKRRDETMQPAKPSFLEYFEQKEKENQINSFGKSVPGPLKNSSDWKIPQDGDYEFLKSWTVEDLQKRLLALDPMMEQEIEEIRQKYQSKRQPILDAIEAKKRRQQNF
# [8] = molecular target: T1, Serine/threonine-protein kinase 4 (Homo sapiens); settings: at 10 µM
# [9] = molecular target: T2, Serine/threonine-protein kinase 3 (Homo sapiens) (UniProt Q13188); settings: at 1 µM
# T2 sequence (whole entry): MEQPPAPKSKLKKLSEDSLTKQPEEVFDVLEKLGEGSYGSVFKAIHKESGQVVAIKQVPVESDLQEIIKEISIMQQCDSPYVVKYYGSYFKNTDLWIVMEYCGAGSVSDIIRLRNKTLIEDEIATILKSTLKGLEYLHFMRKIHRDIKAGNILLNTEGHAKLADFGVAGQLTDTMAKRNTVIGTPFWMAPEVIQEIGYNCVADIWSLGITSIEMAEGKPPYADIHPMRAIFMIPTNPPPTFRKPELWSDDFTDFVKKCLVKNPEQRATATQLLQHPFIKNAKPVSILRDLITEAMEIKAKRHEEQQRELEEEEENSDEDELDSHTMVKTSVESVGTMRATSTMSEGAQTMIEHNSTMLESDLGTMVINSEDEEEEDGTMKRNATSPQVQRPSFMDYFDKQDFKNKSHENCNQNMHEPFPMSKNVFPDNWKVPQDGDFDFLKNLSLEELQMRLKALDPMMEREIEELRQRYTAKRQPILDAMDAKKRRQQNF
# [10] = molecular target: T2, Serine/threonine-protein kinase 3 (Homo sapiens); settings: at 10 µM
# [11] = molecular target: Serine/threonine-protein kinase 24 (Homo sapiens) (UniProt Q9Y6E0); settings: at 1 µM
# Serine/threonine-protein kinase 24 (Homo sapiens), sequence (Q9Y6E0 whole entry, looked up): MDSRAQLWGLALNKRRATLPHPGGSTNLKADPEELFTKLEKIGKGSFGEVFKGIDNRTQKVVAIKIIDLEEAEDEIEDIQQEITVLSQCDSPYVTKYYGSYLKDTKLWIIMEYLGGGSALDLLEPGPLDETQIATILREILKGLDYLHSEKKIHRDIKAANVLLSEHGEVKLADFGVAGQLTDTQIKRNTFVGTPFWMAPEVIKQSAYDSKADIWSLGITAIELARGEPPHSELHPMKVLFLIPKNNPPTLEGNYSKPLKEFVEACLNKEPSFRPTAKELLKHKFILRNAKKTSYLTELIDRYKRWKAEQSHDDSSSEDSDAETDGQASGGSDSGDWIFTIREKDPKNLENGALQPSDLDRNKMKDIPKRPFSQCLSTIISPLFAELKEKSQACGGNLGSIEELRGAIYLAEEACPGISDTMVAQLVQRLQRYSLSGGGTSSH
# [12] = molecular target: Serine/threonine-protein kinase 24 (Homo sapiens) (UniProt Q9Y6E0); settings: at 10 µM
# [13] = molecular target: T3, Tyrosine-protein kinase Mer (Homo sapiens) (UniProt Q12866); settings: at 1 µM
# T3 sequence (whole entry): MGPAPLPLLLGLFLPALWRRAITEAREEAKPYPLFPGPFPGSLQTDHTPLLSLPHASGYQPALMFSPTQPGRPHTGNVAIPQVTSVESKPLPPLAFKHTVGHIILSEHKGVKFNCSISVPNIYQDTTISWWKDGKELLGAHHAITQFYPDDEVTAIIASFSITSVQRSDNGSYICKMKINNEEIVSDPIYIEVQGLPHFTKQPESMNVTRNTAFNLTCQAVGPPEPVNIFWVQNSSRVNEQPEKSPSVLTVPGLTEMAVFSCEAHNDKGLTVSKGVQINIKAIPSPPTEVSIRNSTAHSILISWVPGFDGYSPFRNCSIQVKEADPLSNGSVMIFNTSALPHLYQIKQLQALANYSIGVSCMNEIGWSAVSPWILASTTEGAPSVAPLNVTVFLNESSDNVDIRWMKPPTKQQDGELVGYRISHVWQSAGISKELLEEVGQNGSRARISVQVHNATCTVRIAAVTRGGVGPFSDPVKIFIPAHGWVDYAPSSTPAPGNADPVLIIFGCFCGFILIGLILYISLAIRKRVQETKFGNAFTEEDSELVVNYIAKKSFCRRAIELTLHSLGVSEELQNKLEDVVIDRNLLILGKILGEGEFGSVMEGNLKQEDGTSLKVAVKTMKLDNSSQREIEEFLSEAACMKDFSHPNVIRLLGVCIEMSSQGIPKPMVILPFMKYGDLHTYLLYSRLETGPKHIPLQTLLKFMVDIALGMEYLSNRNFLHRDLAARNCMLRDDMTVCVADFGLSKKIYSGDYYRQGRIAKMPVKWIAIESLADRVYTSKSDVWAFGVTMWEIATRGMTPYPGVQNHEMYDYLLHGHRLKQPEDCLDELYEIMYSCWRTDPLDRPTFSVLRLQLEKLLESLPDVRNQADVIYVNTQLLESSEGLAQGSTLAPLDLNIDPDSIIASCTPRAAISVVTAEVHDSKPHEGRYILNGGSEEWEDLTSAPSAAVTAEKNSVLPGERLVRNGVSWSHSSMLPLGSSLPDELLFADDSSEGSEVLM
# [14] = molecular target: T3, Tyrosine-protein kinase Mer (Homo sapiens); settings: at 10 µM
# [15] = molecular target: Hepatocyte growth factor receptor (Homo sapiens) (UniProt P08581); settings: at 1 µM
# Hepatocyte growth factor receptor (Homo sapiens), sequence (P08581 whole entry): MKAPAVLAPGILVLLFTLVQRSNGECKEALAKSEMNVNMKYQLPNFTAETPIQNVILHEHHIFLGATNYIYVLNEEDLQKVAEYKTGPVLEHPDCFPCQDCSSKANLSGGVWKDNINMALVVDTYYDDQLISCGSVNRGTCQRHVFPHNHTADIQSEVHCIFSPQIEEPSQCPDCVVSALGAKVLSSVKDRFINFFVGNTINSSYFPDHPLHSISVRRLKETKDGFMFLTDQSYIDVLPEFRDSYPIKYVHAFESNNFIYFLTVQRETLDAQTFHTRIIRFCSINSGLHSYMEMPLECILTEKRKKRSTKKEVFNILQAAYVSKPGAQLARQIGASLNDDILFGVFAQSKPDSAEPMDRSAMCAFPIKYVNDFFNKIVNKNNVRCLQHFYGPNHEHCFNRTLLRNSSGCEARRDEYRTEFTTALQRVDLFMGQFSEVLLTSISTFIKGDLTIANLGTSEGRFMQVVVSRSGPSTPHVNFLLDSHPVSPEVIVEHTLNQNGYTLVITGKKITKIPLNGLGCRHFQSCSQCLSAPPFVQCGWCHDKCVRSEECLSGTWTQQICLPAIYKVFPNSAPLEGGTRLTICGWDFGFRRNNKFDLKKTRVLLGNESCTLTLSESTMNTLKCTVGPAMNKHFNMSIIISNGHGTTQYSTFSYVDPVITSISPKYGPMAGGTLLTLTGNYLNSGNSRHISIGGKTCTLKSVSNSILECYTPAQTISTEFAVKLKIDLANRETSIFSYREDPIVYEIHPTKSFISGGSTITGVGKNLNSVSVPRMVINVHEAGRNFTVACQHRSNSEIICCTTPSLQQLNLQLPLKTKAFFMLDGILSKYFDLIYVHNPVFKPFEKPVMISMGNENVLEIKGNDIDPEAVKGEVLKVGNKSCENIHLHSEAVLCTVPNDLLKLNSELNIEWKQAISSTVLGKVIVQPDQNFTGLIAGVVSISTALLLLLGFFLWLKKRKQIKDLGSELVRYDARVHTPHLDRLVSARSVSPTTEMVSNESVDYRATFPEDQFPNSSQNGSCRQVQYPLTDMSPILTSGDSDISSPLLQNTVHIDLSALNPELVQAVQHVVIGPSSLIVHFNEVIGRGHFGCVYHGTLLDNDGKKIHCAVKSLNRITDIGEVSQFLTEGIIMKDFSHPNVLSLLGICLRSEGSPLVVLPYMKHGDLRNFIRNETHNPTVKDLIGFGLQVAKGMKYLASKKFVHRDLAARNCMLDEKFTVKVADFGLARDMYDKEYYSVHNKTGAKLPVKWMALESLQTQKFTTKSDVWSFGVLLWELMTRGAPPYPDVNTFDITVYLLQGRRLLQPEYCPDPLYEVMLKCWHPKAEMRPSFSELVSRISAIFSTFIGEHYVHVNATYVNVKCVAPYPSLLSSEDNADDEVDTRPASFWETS
# [16] = molecular target: Hepatocyte growth factor receptor (Homo sapiens) (UniProt P08581); settings: at 10 µM
# [17] = molecular target: MAP kinase-interacting serine/threonine-protein kinase 2 (Homo sapiens) (UniProt Q9HBH9); settings: at 1 µM
# MAP kinase-interacting serine/threonine-protein kinase 2 (Homo sapiens), sequence (Q9HBH9 whole entry, looked up): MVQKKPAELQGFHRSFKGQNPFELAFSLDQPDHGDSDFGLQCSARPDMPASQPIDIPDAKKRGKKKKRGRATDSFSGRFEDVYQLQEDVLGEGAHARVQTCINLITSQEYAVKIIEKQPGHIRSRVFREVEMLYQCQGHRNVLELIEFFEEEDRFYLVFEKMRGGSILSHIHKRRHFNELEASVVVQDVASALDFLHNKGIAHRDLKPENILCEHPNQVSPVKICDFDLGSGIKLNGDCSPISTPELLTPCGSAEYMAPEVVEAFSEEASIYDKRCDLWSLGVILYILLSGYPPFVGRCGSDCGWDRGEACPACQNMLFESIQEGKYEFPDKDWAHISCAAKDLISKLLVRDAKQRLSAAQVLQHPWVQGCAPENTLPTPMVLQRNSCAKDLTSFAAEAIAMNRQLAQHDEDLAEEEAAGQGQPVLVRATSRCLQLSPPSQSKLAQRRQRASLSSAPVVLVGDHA
# [18] = molecular target: MAP kinase-interacting serine/threonine-protein kinase 2 (Homo sapiens) (UniProt Q9HBH9); settings: at 10 µM
# [19] = molecular target: Serine/threonine-protein kinase MRCK beta (Homo sapiens) (UniProt Q9Y5S2); settings: at 1 µM
# [20] = molecular target: Serine/threonine-protein kinase MRCK beta (Homo sapiens) (UniProt Q9Y5S2); settings: at 10 µM
# Ribosomal protein S6 kinase alpha-4 (Homo sapiens), sequence (O75676 whole entry, looked up): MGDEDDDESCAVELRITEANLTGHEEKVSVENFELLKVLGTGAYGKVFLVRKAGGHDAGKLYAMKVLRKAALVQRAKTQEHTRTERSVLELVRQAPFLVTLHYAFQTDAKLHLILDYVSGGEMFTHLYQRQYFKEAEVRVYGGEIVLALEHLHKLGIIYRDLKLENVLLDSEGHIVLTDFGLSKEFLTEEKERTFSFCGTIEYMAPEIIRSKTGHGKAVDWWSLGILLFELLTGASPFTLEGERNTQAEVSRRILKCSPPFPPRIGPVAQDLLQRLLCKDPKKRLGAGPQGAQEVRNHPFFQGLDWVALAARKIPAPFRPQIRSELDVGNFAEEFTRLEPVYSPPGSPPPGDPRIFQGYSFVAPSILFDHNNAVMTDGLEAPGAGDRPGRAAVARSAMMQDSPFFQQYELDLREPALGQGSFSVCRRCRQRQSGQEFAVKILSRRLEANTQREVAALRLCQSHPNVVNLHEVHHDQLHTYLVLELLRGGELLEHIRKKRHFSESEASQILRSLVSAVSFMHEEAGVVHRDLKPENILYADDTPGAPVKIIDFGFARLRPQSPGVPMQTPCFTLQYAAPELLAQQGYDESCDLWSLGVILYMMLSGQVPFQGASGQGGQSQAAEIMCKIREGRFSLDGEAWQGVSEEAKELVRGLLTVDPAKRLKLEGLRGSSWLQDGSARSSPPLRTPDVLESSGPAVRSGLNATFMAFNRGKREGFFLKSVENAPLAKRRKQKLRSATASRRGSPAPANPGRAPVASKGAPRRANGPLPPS
# Ribosomal protein S6 kinase alpha-5 (Homo sapiens), sequence (O75582 whole entry, looked up): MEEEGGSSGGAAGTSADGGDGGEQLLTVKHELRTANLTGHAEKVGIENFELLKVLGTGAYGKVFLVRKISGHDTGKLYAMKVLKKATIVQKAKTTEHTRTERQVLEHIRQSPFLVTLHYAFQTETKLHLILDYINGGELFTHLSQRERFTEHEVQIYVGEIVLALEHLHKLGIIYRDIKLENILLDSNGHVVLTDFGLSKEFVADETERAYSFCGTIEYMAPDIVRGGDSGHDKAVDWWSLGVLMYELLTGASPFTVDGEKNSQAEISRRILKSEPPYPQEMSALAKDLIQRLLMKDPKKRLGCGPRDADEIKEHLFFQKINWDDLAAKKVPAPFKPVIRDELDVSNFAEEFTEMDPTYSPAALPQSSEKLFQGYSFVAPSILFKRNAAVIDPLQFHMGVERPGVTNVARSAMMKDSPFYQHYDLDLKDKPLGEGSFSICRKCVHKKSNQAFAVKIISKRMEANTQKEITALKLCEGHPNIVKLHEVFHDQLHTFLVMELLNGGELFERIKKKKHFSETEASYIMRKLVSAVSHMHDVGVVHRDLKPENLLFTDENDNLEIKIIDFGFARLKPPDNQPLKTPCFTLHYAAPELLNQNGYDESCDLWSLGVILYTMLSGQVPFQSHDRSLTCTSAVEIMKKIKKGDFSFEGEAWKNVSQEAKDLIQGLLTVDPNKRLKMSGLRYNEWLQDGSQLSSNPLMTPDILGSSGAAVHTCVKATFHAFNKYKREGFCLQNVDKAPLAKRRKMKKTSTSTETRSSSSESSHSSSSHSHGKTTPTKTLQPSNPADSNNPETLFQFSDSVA
smiles,measurement,setting,value
CCN(CC)CCNC(=O)c1c(C)[nH]c(/C=C2\C(=O)Nc3ccc(Cl)cc32)c1C,residual activity,[1],80%
same,residual activity,[2],31%
same,residual activity,[3],42%
same,residual activity,[4],15%
same,residual activity,[5],98%
same,residual activity,[6],61%
same,residual activity,[7],12%
same,residual activity,[8],5%
same,residual activity,[9],34%
same,residual activity,[10],2%
same,residual activity,[11],8%
same,residual activity,[12],1%
same,residual activity,[13],7%
same,residual activity,[14],0%
same,residual activity,[15],45%
same,residual activity,[16],7%
same,residual activity,[17],99%
same,residual activity,[18],45%
COc1ccc(Cl)cc1NC(=O)Nc1cc(C)nc2ccccc12,residual activity,[19],87%
same,residual activity,[20],76%
same,residual activity,[4],95%
same,residual activity,[7],93%
same,residual activity,[8],79%
same,residual activity,[11],70%
same,residual activity,[12],83%
same,residual activity,[15],89%
same,residual activity,[16],80%
Cc1cc(C)c(/C=C2\C(=O)Nc3ccccc32)[nH]1,residual activity,[19],99%
same,residual activity,[3],61%
same,residual activity,[4],39%
same,residual activity,[5],99%
same,residual activity,[7],51%
same,residual activity,[8],20%
same,residual activity,[12],72%
same,residual activity,[13],4%
same,residual activity,[14],2%
same,residual activity,[15],101%
same,residual activity,[16],98%
NC(=O)c1cccc(-c2cc(Nc3ccc(OC(F)(F)F)cc3)ncn2)c1,residual activity,[11],74%
same,residual activity,[12],93%
same,residual activity,[17],91%
same,residual activity,[18],54%
COc1ccc(-c2cnc3c(-c4ccsc4)cnn3c2)cc1,residual activity,[2],94%
same,residual activity,[3],95%
same,residual activity,[4],95%
same,residual activity,[11],67%
same,residual activity,[12],81%
same,residual activity,[17],95%
same,residual activity,[18],87%
CCOc1nc(NC(=O)Cc2cc(OC)ccc2OC)cc(N)c1C#N,residual activity,[7],80%
O=C1Nc2ccccc2/C1=C\c1c(Cl)[nH]c2ccccc12,residual activity,[1],100%
same,residual activity,[2],71%
same,residual activity,[4],59%
same,residual activity,[7],51%
same,residual activity,[8],63%
same,residual activity,[11],83%
same,residual activity,[12],67%
same,residual activity,[13],77%
same,residual activity,[14],21%
same,residual activity,[15],121%
same,residual activity,[16],40%
same,residual activity,[18],70%
CN([C@@H](Cc1ccc(OS(=O)(=O)c2cccc3cnccc23)cc1)C(=O)N1CCN(c2ccccc2)CC1)S(=O)(=O)c1cccc2cnccc12,residual activity,[5],100%
same,residual activity,[9],99%
same,residual activity,[15],85%
same,residual activity,[16],114%
O=S(=O)(c1cccc2cnccc12)N1CCCNCC1,residual activity,[2],41%
same,residual activity,[3],58%
same,residual activity,[4],21%
same,residual activity,[14],77%
N#C/C(=C1/Nc2ccccc2S1)c1ccnc(NCCc2cccnc2)n1,residual activity,[1],112%
same,residual activity,[2],68%
same,residual activity,[7],81%
same,residual activity,[8],84%
same,residual activity,[9],97%
same,residual activity,[10],56%
same,residual activity,[11],89%
same,residual activity,[12],61%
same,residual activity,[13],82%
same,residual activity,[14],69%
same,residual activity,[15],138%
same,residual activity,[16],74%
same,residual activity,[17],36%
same,residual activity,[18],8%
CN(C)S(=O)(=O)c1ccc2c(c1)/C(=C/c1cc3c([nH]1)CCCC3)C(=O)N2,residual activity,[1],115%
same,residual activity,[2],125%
same,residual activity,[4],94%
same,residual activity,[5],98%
same,residual activity,[6],77%
same,residual activity,[7],23%
same,residual activity,[8],2%
same,residual activity,[9],28%
same,residual activity,[10],22%
same,residual activity,[11],60%
same,residual activity,[12],30%
same,residual activity,[13],12%
same,residual activity,[14],13%
same,residual activity,[16],130%
same,residual activity,[17],96%
same,residual activity,[18],89%

# From ChEMBL document CHEMBL2218924, “A broad activity screen in support of a chemogenomic map for kinase signalling research and drug discovery” (Biochem J, 2013)
